Assay outcomes: PubChem, several laboratories
Mtb betalactam: beta-lactam sensitization of Mtb H37Rv | M. tuberculosis H37Rv growth with meropenem, percent inhibition | inhibition, % at 25 µM | 0.27% of 330,000 active | AID 434955; call rule not given here;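 also: growth measured after seven days incubation then overnight dye step; 0% = bacteria only wells and 100% = bacteria with antibiotic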
Mtb hypoxia rep: Mtb hypoxia fluorescent reporter inhibition; fluorescence inhibition, % (concentration not given with the values); M. tuberculosis hypoxia-regulated fluorescent reporter, fluorescence; 0.1% of 300,000 active; in the data active = fluorescence inhibition mostly above about 23%, no sharp cut-off; inactive = mostly below about 17%
VHR inh abs: blocks human VHR1 dual specificity phosphatase. P51452. recombinant VHR phosphatase, pNPP absorbance. inhibition, % at 13.3 µM. 0.52% of 290,000 active; in the data active = inhibition above about 50%
Target sequence (P51452 whole entry, looked up): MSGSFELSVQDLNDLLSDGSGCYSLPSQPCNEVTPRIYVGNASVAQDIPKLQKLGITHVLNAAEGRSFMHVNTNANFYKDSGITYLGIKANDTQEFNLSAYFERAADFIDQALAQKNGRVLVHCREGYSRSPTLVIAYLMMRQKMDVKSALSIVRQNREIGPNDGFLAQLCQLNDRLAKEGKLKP
GDH-TPI counter-1: inhibits GDH-TPI coupling enzymes, artifact for Mtb FBA screen; GDH-TPI coupled enzyme counterscreen, NADH absorbance; 1.2% of 360,000 active; inhibition, % at 4.8 µM; in the data active = inhibition above about 30%;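 also: 0% = DMSO wells and 100% = wells lacking the enzyme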
Mtb FBA inh: inhibits M. tuberculosis FBA enzyme. P9WQA3. inhibition, % at 1 µM. 2.3% of 360,000 active. AID 588726. purified M. tuberculosis FBA, fluorescence read-out;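 also: 0% = vehicle and 100% = reference inhibitor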
Target sequence (P9WQA3 whole entry, looked up): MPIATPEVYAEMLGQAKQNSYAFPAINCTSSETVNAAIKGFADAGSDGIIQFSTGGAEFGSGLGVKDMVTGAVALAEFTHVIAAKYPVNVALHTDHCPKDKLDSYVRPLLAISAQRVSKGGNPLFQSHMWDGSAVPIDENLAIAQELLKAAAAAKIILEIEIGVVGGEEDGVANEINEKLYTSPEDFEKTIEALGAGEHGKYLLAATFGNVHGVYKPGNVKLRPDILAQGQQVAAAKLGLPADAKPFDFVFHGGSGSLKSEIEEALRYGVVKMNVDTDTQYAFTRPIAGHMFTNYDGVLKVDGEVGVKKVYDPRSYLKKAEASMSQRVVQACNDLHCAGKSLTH
Mtb FBA inh conf: confirmation of M. tuberculosis fructose-bisphosphate aldolase inhibitors | shares compounds with Mtb FBA inh | purified M. tuberculosis FBA, fluorescence read-out | inhibition, % at 1 µM | 78% of 5,600 active;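 also: 0% = vehicle wells and 100% = reference inhibitor wells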
GDH-TPI counter-2: GDH-TPI inhibition counter-screen for FBA inhibitors | shares compounds with Mtb FBA inh | GDH-TPI coupled enzyme counterscreen, fluorescence | inhibition, % at 1 µM | 81% of 5,600 active | AID 652141; in the data active = inhibition above about 10%
Starred values were filed as active, the others as inactive; x = no result shown; + = active, no number. Hits are enriched below; roughly 3.6% of the tested compounds scored in any of these assays. Rule as the data show it, unless noted: active = inhibition above about 27%; inactive = the rest.

SMILES | Mtb betalactam | Mtb hypoxia rep | VHR inh abs | GDH-TPI counter-1 | Mtb FBA inh | Mtb FBA inh conf | GDH-TPI counter-2
CN(Cc1c(C(=O)NN=Cc2cccs2)nnn1-c1nonc1N)c1ccccc1 | x | 15 | x | x | x | x | x
N#C/C(=C(/O)CCCl)c1ccccn1 | -15 | 4 | 15 | 5 | 59* | 87* | 55*
c1ccc(-c2oc3ncnc(NCCCn4ccnc4)c3c2-c2ccccc2)cc1 | 97 | 3 | 2 | 6 | 51* | x | x
Cc1ccc(S(=O)(=O)NNc2c3ccccc3nc3ccc(Cl)cc23)cc1 | x | x | x | 10 | 91* | 42* | 28*
Cn1ccc2c(-c3ccc(C(F)(F)F)cc3)cc3c(c21)C1CCC3O1 (stereo unspecified) | x | x | x | x | 93* | 98* | 69*
CNc1ncnc2sc(-c3ccccc3)cc12 | 4 | -1 | 52* | 12 | 46* | 52* | 36*
O=C(NN=Cc1ccoc1)c1ccccc1 | x | 11 | x | x | x | x | x
CCC1CCCN1Cn1cnc2c([nH]c3ccc(C)cc32)c1=O (stereo unspecified) | 0 | -2 | 23 | 11 | 41* | + | +
N#Cc1ccc(-c2ccc(OCC(O)Cn3nnc4ccccc43)cc2)cc1 (stereo unspecified) | 22 | x | 16 | 3 | 31* | + | +
CC1=CC(C/C(C)=C/COc2ccc3ccc(=O)oc3c2)OC1=O (stereo unspecified) | -4 | x | 10 | 13 | 48* | 54* | 44*
CCOc1ccc2oc(-c3ccccc3)c(C(=O)N(C)C)c2c1 | -2 | 13 | -2 | 14 | 50* | -2 | -4
COc1ccc(Nc2nc(NCc3ccco3)nc(NN=Cc3ccc(O)cc3)n2)cc1 | x | 4 | x | x | x | x | x
c1ccc(CNc2ccccn2)cc1 | 1 | -3 | 0 | 1 | 3 | x | x
COc1ccc(C=NNC(=O)c2ccc(N(C)S(=O)(=O)c3ccccc3)cc2)cc1 | x | -9 | x | x | x | x | x
Cc1ccc(C=NNC(=O)COc2ccccc2-c2ccccc2)cc1 | x | 13 | x | x | x | x | x
Cc1[nH]n(S(=O)(=O)Cc2ccccc2)c(=O)c1N=Nc1ccccc1Cl | 99 | 24 | 12 | -5 | 40* | -4 | -6
Cc1c(Nc2c3ccccc3nc3ccccc23)c(=O)n(-c2ccccc2)n1C | -1 | 0 | -9 | 6 | 109* | -2 | -1
COC(CC=CC(O)COCc1ccccc1)OC (stereo unspecified) | x | 15 | x | x | x | x | x
CCOc1c2ccc(C(=O)NCc3ccco3)cc2nn1CC | -6 | -2 | 9 | 7 | 39* | x | x
CN(C)c1ccc(-c2nc3ccccc3c(=O)[nH]2)cc1 | 8 | -1 | 17 | 74* | 2 | x | x
COc1ccc2oc(=O)c(C(=O)NCc3ccco3)cc2c1 | 7 | 0 | 22 | 20 | 65* | -2 | -5
O=C(C1=CC(c2ccc(Br)cc2)CC(OCc2ccc(CO)cc2)O1)N1CCN(Cc2ccccc2)CC1 (stereo unspecified) | x | 0 | x | x | x | x | x
CC(C)Cc1[nH]c(=O)c(C#N)c2c1CCC2 | -4 | x | 11 | 29 | 52* | + | 169*
O=C(NN=C/C(Br)=C\c1ccccc1)c1ccco1 | x | 4 | x | x | x | x | x
Cc1cc(OC(C)C(=O)NCC(O)c2ccccc2)c2c3c(c(=O)oc2c1)CCCC3 (stereo unspecified) | -4 | -2 | -8 | 6 | 81* | 169* | 131*
SMILES | Mtb betalactam | Mtb hypoxia rep | VHR inh abs | GDH-TPI counter-1 | Mtb FBA inh | Mtb FBA inh conf | GDH-TPI counter-2
CC(=NNC(=O)c1cc(Br)ccc1O)C(=NO)C(=O)Nc1ccccc1 | x | 8 | x | x | x | x | x
Cc1c(Br)c(C(=O)NCc2cc3cc(Cl)ccc3[nH]2)nn1C | 19 | -11 | 27 | 11 | 66* | 85* | 84*
C=CCC(CC(=O)NCCO)C(=O)NC(COC(=O)C(CC=C)CC(=O)OC(C)(C)C)Cc1c[nH]c2ccccc12 (stereo unspecified) | x | 15 | x | x | x | x | x
Cn1ncc(C#N)c1N=CN1CCCC1 | x | 1 | x | x | x | x | x
C[C@@H](NC(=O)c1coc(=O)c(Br)c1)c1ccccc1 | 15 | x | -18 | 33* | 81* | 72* | 52*
N#Cc1c(NCCCO)nc(NCc2ccccc2)c2c1CCN(Cc1ccccc1)C2 | 31 | x | 26 | 8 | 32* | 116* | 108*
COc1ccc(-c2ccc(CCC(=O)O)n2CC(C)C)cc1 | 28 | 8 | 13 | -12 | 41* | 48* | 30*
CSc1ccc(/C=C2\C(=N)N3N=C(CC(=O)N4CCOCC4)SC3=NC2=O)cc1 | 1 | -5 | 24 | 18 | 0 | x | x
CCOC(=O)Cc1csc(/N=C/c2c(O)n(-c3ccc(C)cc3C)c(=O)c3ccccc23)n1 | -1 | 4 | -3 | 14 | 53* | 60* | 42*
CC(=NNc1nc(N2CCCCCC2)nc(N2CCCCCC2)n1)c1ccccc1 | x | -13 | x | x | x | x | x
CC(=O)Nc1ccc2nc(NC(=O)COc3ccc([N+](=O)[O-])cc3)sc2c1 | 4 | -3 | 0 | 7 | 2 | x | x
CCCCCn1c(NC(=O)c2ccco2)c(S(=O)(=O)c2ccc(C)cc2)c2nc3ccccc3nc21 | -5 | 9 | 17 | 24 | 96* | 30* | 21*
Cc1cc(O)ccc1-c1cccc2nccn12 | x | x | x | -3 | 49* | -4 | -3
C=CCN(c1ccccc1)S(=O)(=O)c1cccc(C(=O)OCC(=O)NCCOC)c1 | -9 | 0 | 13 | 14 | 3 | x | x
ON=Cc1ccc2cccc(OCc3ccccc3)c2n1 | x | 10 | x | x | x | x | x
COc1ccc(C2C3=C(CC(C)(C)CC3=O)N(CCN3CCOCC3)C3=C2C(=O)CC(C)(C)C3)cc1 | -1 | -7 | 25 | 14 | 23 | x | x
CCN(CC)c1cc(C)c(C#N)c2nc3ccccc3n12 | -1 | 19 | 44 | -14 | 23 | x | x
O=[N+]([O-])c1cc(C=NO)ccc1Sc1ccccc1 | x | 13 | x | x | x | x | x
COc1ccc(-c2ccc(C(=O)NCc3ccncc3)c3occc23)c(C)c1 | x | x | x | -8 | 111* | + | +
COC(=O)c1ccc(C=NN2CCN(Cc3ccc(C)cc3)CC2)cc1 | x | 0 | x | x | x | x | x
S=c1[nH]nc(-c2ccccn2)n1N=Cc1cccs1 | x | 2 | x | x | x | x | x
CCNC(=S)NN=Cc1ccc(C#N)cc1 | x | 3 | x | x | x | x | x
CC1ON(C2CCCCC2)C2c3nc4ccccc4n3CC12 (stereo unspecified) | x | 5 | x | x | x | x | x
Cc1cc(N2CCOCC2)nc2ccc(NC(=S)N3CCCCC3C)cc12 (stereo unspecified) | 94 | 9 | -13 | 14 | 36* | 122* | 95*
